MCF10A rerep = inducers of DNA re-replication in MCF 10A breast cells; MCF 10A DNA re-replication, Hoechst nuclear intensity, 48 h; Potency, µM (top dose mostly 46.1 µM), hits mostly activators; 2.9% of 350,000 active; note: nearly all actives have a fitted effect of over 50% in size
KB-V1 cytotox = KB-V1 MDR subline cytotoxicity. Potency, µM (titrated, usually from 46.1 µM), most hits filed as cytotoxic. KB-V1 MDR cells viability, CellTiter-Glo, 72 h. 3.4% of 400,000 active. AID 1347076; note: nearly all actives have a fitted effect of over 60% in size
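Cells of the MDR subline KB-V1 are plated, dosed with compound at multiple concentrations, and incubated 72 h at 37 degrees C; CellTiter-Glo is then added and luminescence read after 10 min.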
D3 ag = activates the human D3 dopamine receptor. P35462. D3R DiscoveRx beta-arrestin cells, luminescence, 90 min. max activation, %. 0.58% of 410,000 active. AID 652048; in the data active = max activation above about 30%
Target sequence (P35462 whole entry, looked up): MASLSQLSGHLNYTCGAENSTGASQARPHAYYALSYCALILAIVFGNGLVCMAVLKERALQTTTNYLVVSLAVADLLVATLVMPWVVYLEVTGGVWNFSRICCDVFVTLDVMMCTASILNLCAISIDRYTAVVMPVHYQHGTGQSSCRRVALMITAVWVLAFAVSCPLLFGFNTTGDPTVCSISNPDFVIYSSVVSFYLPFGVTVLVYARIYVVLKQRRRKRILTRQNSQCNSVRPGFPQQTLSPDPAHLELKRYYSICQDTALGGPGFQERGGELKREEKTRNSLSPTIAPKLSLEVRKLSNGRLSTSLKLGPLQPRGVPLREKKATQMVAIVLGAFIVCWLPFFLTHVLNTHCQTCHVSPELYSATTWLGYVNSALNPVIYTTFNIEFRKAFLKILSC
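Agonist-mode cell screen: cells plated at 1500/well and incubated overnight at 37 °C, then exposed to library compounds for 90 min at 37 °C. Detection reagent was added for 30–60 min at room temperature, and luminescence was read.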
DRD3 antagonist = blocks the human D3 dopamine receptor; max response, negative = inhibition, %; AID 652054; P35462; 2.5% of 360,000 active; D3R cells, DiscoveRx beta-arrestin luminescence, antagonist mode; active compounds read low; in the data active = max response below about -50%; inconclusive = no clear call, values can overlap the other calls
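Cells plated overnight at 1500 cells/well, then exposed to library compounds with dopamine controls for 90 minutes at 37 degrees C. DiscoveRx reagent added for 30–60 minutes at room temperature; luminescence read, quantitative HTS format.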
KB-3-1 tox = kills parental KB-3-1 adenocarcinoma cells. KB-3-1 viability, CellTiter-Glo ATP luminescence, 72 h. Potency, µM (highest dose often 46.1 µM), actives largely listed as cytotoxic. 1.4% of 400,000 active; note: nearly all actives have a fitted effect of over 60% in size
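Cytotoxicity measured as CellTiter-Glo luminescence after 72 h at 37 C. Compound titrations were pinned onto drug-naive KB-3-1 parental adenocarcinoma cells grown in DMEM with 10% FBS, and normalized data fitted to concentration-response curves.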
SW480 rerep = inducers of DNA re-replication in SW480 colon cancer cells; SW480 DNA re-replication, Hoechst DNA content imaging, 48 h; Potency, µM (series often up to 46.1 µM), actives largely listed as activators; 1.8% of 340,000 active; AID 624297; note: nearly all actives have a fitted effect of over 55% in size
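Compounds, transferred as 23 nL by pin tool, were incubated with cells for 48 hr; DNA content per nucleus was then quantified by Hoechst staining and fluorescence plate imaging.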
Each line names hits and unclear results; the compound was inactive in the other large screens. The list is not random: actives were taken first. Their share in the collection is about 8.9%. Unless noted, calls come from the whole dose curve; as a rule, active = well fitted curve in the direction sought with a large enough effect; inconclusive = small, poorly fitted or top-dose-only effect, or another doubt; inactive = no such curve, though single readings can be large; an effect the other way counts as inactive or inconclusive.

COc1ccc(NC(=S)NCc2ccccc2Cl)c(OC)c1	KB-V1 cytotox inconclusive
C=CCc1c(C)nc(-c2ccccc2)nc1N/N=C(\C)c1ccc(N)cc1	KB-V1 cytotox 23µM, KB-3-1 tox inconclusive
CC1(C2CC2)NC(=O)N(CC(=O)NCC(=O)Nc2ccc(F)c(F)c2F)C1=O (configuration not stated)	none
O=C(Cc1ccc2ccccc2c1)Nc1nnc(-c2ccncc2)s1	none (no result: MCF10A rerep, D3 ag, DRD3 antagonist, SW480 rerep)
CCc1nnc(NC(=O)CN2CCN(c3nc(-c4ccccc4)cs3)CC2)s1	MCF10A rerep inconclusive, KB-V1 cytotox 21µM, SW480 rerep inconclusive
COc1ccccc1-c1cc2nc(C)c(CCC(=O)NCCc3ccc(SC)cc3)c(C)n2n1	none (no result: MCF10A rerep, KB-V1 cytotox, DRD3 antagonist, KB-3-1 tox, SW480 rerep)
O=C(CSc1nc2ccccc2[nH]1)Nc1ccc2c(c1)OCCO2	none
Cc1ccc(NC(=O)CN2c3cccc4cccc(c34)S2(=O)=O)cc1S(=O)(=O)N1CCOCC1	KB-V1 cytotox 3.66µM, KB-3-1 tox inconclusive, SW480 rerep inconclusive
OCCN1CCN(Cc2ccc3ccccc3c2)CC1	none
O=C(NC1CCCCC1)c1cccs1	none
C=C(C)c1cccc(C(C)(C)NC(=O)N2CCN(C)CC2)c1	none
CN(Cc1cnc2nc(N)nc(N)c2n1)c1ccc(C(=O)NC(CCC(=O)O)C(=O)O)cc1C(F)(F)F (configuration not stated)	KB-V1 cytotox inconclusive, DRD3 antagonist inconclusive, KB-3-1 tox 0.013µM
CN1CCN(Cc2cccc(Oc3ccccc3)c2)CC1	none
CC(=O)Nc1ccc(NC(=O)C2CC(=O)Nc3nc4ccccc4n32)cc1 (configuration not stated)	none
COc1ccc(C(=O)/C=C/c2ccc(N(C)C)cc2)c(OC)c1	MCF10A rerep 16µM, KB-V1 cytotox inconclusive, KB-3-1 tox inconclusive, SW480 rerep inconclusive
Cc1ccc(-n2c(SCC(=O)N3CC(=O)Nc4ccccc43)nc3ccccc3c2=O)cc1	KB-V1 cytotox 18.4µM, KB-3-1 tox inconclusive
Cc1coc2cc3oc(=O)c(CC(=O)NCc4cccc(Cl)c4)c(C)c3cc12	none (no result: MCF10A rerep, KB-V1 cytotox, DRD3 antagonist, KB-3-1 tox, SW480 rerep)
COC(=O)C1=C(C)N(Cc2ccccc2)C(=NCc2cccc(C(F)(F)F)c2)N[C@H]1c1cccc(C(F)(F)F)c1	MCF10A rerep 3.66µM, KB-V1 cytotox inconclusive, KB-3-1 tox inconclusive
CCC(C(=O)Nc1ccc(F)cc1F)n1nc(-c2ccccc2)c2c(c1=O)CCCC2 (configuration not stated)	none (no result: MCF10A rerep, DRD3 antagonist, SW480 rerep)
Cc1ccc(NC(=O)CN(C)CC(=O)Nc2ccc(F)c(Cl)c2)cc1	MCF10A rerep 20.6µM
COc1cc2[nH]c(=O)c(C(=O)NCCCN3CCCCC3)c(O)c2cc1OC	DRD3 antagonist -56.9
CN(C)c1ccc(/C=C/c2ccncc2)cc1	MCF10A rerep inconclusive, KB-3-1 tox inconclusive, SW480 rerep inconclusive
CCOc1ccc(NS(=O)(=O)c2cccc(C(=O)N3CCN(C/C=C/c4ccccc4)CC3)c2)cc1	MCF10A rerep inconclusive, KB-V1 cytotox 6.5µM, KB-3-1 tox 18µM
CCn1c(=O)cc(SCC(=O)NCCc2cccc(C)c2)c2ccccc21	none (no result: MCF10A rerep, DRD3 antagonist, SW480 rerep)
CCN(C(C)=O)c1cnc(C=NNC(N)=S)c2ccccc12	MCF10A rerep 4.6µM, KB-V1 cytotox 15µM, SW480 rerep 10µM
O=S(=O)(c1ccccc1)c1nc(-c2ccccc2F)oc1N1CCOCC1	KB-V1 cytotox inconclusive (no result: MCF10A rerep, DRD3 antagonist, SW480 rerep)
COc1ccc(CN2CCCC(N3CCN(c4ccc(OC)cc4)CC3)C2)cc1 (configuration not stated)	DRD3 antagonist -57.7
CC1(C(=O)O)CCC2(C)CCC3(C)C(=CC(=O)C4C5(C)CCC(O)C(C)(C)C5CCC43C)C2C1 (configuration not stated)	MCF10A rerep 26.6µM (no result: KB-V1 cytotox, D3 ag, DRD3 antagonist, KB-3-1 tox)
Cn1c(=O)oc2cc(S(=O)(=O)NCCC(=O)NCCc3ccc(Cl)cc3)ccc21	DRD3 antagonist inconclusive, KB-3-1 tox 16µM
CCOC(=O)C1CCCN(C(=O)c2cc3nc(-c4cccc(OC)c4)cc(C(F)(F)F)n3n2)C1 (configuration not stated)	D3 ag 51.9
Cc1nc2cc(-c3ccccc3)nn2c(C)c1CCC(=O)NCc1cccc(Cl)c1	none (no result: MCF10A rerep, DRD3 antagonist, SW480 rerep)
